Assay outcomes from PubChem.
In the library only some 11% were active in any assay of this set; here they are far more common.
Vaccinia Venus = inhibitors of vaccinia virus (Venus reporter); AID 720580; Vaccinia virus Venus reporter expression, fluorescence; Potency, µM (series often up to 36.5 µM), for the others: top-dose activity change, negative = inhibition, most hits filed as inhibitors; actives 0.46% (n = 330,000); calls by dose curve; tested in A549 cells; note: % is set by controls: 0 for no effect and ±100 for the full control effect; nearly all actives have a fitted effect of over 30% in size
Pf growth 48h = P. falciparum growth inhibition at 48 hours (one generation) | P. falciparum luciferase growth in erythrocytes, 48 h | Potency, µM (top dose mostly 28.7 µM), for inactives: at the highest dose activity change, negative = inhibition, hits mostly inhibitors | actives 5.9% (n = 310,000) | AID 504832; note: % is set by controls: 0 for no effect and ±100 for the full control effect
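Read-out is firefly luciferase luminescence from an integrated reporter in P. falciparum, so falling signal marks reduced parasite growth. Infected erythrocytes were at 2% hematocrit and 0.1% parasitemia (final) in Albumax-supplemented RPMI 1640.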
NS1 inh = inhibitors of influenza NS1 protein function. Potency, µM (highest dose often 46.1 µM), for the others: at the highest dose activity, positive = more growth. AID 2326. actives 0.4% (n = 270,000); calls by dose curve; note: actives are rising curves; nearly all actives have a fitted effect of over 50% in size
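Recovery from NS1-induced slow growth read by OD600 in budding yeast switched to galactose assay medium (pH 6.0, -URA) at 1:100 dilution. Compound 23 nl per well; the matching strain lacking NS1 serves as control.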
HCV inh = HCV inhibition | AID 651820 | Huh7.5.1 HCVcc-Cre infection, luciferase reporter, 44 h | actives 3.4% (n = 340,000) | Potency, µM (titrated, usually from 41.8 µM), inactives show at the highest dose activity change, negative = inhibition, usual class: inhibitors; note: % is set by controls: 0 for no effect and ±100 for the full control effect
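After 44 h co-culture of compound, cells and HCVcc-Cre (~0.5 moi), substrate is added for 15 min at room temperature and luciferase measured over 15 sec. Cells were seeded at 1,000/well and pre-cultured 4 h.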
Vaccinia mCherry = vaccinia inhibition (mCherry reporter); Vaccinia virus mCherry reporter infection, fluorescence; actives 0.63% (n = 310,000); AID 720579; Potency, µM (titrated, usually from 36.5 µM), without a hit: top-dose activity change, negative = inhibition, usual class: inhibitors; calls by dose curve; tested in A549 cells; note: % is set by controls: 0 for no effect and ±100 for the full control effect; nearly all actives have a fitted effect of over 35% in size
Pf growth 96h = P. falciparum growth inhibition at 96 hour, primary screen for plastid delayed-death inhibitors | P. falciparum luciferase reporter growth, 96 h | Potency, µM (top dose mostly 28.7 µM), for inactives: at the highest dose activity change, negative = inhibition, most hits filed as inhibitors | actives 6.9% (n = 320,000); note: % is set by controls: 0 for no effect and ±100 for the full control effect
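Plates of compound plus infected erythrocytes (2% hematocrit, 0.05% parasitemia final) incubate 96 hours, 37 C, 5% CO2. Detection reagent added; reduced luminescence from the parasites' luciferase reporter flags inhibition.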
* = called active by the depositor; i = inactive; ? = inconclusive; / = no result shown; ! = a repeat was not active; [ ] = another dose, or the depositor's remark. Unless noted, calls come from the whole dose curve; as a rule, active = well fitted inhibition curve with a large enough effect; inconclusive = small, poorly fitted or top-dose-only effect, or another doubt; inactive = no such curve, though single readings can be large or run the other way. Potency is the fitted concentration of half-maximal effect.

SMILES | Vaccinia Venus | Pf growth 48h | NS1 inh | HCV inh | Vaccinia mCherry | Pf growth 96h
CCOc1ccc(CCNC(=O)c2ccc3nc(N4CCC(C)CC4)sc3c2)cc1OCC | -9% | / | / | / | -22% | /
O=c1n(-c2ccccc2)c(=O)n2n1CCCC2 | 3% | ? | -4% | -6% | -9% | 26%
CC1(C(=O)NCc2ccccc2Br)CCN1Cc1ccccc1OC(F)F (stereo not given) | -12% | / | / | / | 25% | /
CSc1nnc(CCNS(=O)(=O)c2ccc(Br)cc2)n1C | -2% | 6% | 6% | 21% | -5% | 26%
CCOc1ccc(OCC)c(-c2c(=O)n(OCc3ccc(C(C)(C)C)cc3)c3ccccc3[n+]2[O-])c1 | / | ? | 5% | -6% | / | 12µM*
CN(C)CCC(c1ccccc1)c1ccccn1 (stereo not given) | -8% | 14% | -4% | 5µM*! | -14% | 24%
COc1c(CC=C(C)C)c(O)cc2oc(=O)c3c4ccc(O)cc4oc3c12 | 0% | / | / | 4µM* | -6% | /
Cc1ccc(C)c(OCC(=O)Nc2ccc3c(c2)OCO3)c1C | ? | -29% | -16% | 11µM* | -16% | -24%
Cc1ccc(-c2cc(C(=O)Nc3ccc(S(=O)(=O)Nc4nccs4)cc3)c3ccccc3n2)c(C)c1 | -15% | ? | 18% | -5% | -16% | -19%
Nc1ccc(N=Nc2ccccc2O)c(N)c1 | -9% | / | / | -16% | -13% | /
CCN(CC)CCCN(C(=O)c1ccccc1C)c1nc(-c2ccc(OC)cc2)cs1 | / | ? | -11% | -30% | / | -23%
CC(=Nc1ccc(O)cc1)c1sc2ccccc2c1O | -24% | 128% | -24% | 13µM* | -15% | 42%
O=C(C1=C[C@@H](c2coc3ccccc3c2=O)C[C@@H](OCCCCO)O1)N1CCN(Cc2ccc3c(c2)OCO3)CC1 | -16% | ? | -12% | -3% | -11% | 3.3µM*
CC(=O)OC1N=C(c2ccccc2)c2ccccc2NC1=O (stereo not given) | -8% | -25% | 4% | 17% | -11% | 15µM*
COC(=O)c1cc(NC(=O)CN(c2ccccc2OC)S(=O)(=O)c2ccccc2)ccc1Cl | ? | 10µM* | 20% | ? | -20%[1.46 µM] | 86%
CN1CCN(NC(=O)COc2cccc(C(F)(F)F)c2)CC1 | -13% | 4% | 7% | -19% | -2% | ?
CC1=C(C(=O)NCc2cccc(F)c2)C2(CCCCC2)OC1=O | -16% | / | / | / | -12% | /
COc1ccc(C(CC(=O)Nc2ccc(Br)cn2)N2Cc3ccccc3C2=O)cc1 (stereo not given) | -7% | / | / | / | -11% | /
Cc1ccccc1-c1nc(CS(=O)(=O)CC(=O)NC2CCCCC2C)c(C)o1 (stereo not given) | -22% | 24% | -27% | ? | i | ?
CC(C)(C)NC(=S)Nc1cccc(C(F)(F)F)c1 | -25% | ? | 13% | ? | -29% | ?
Cc1onc(-c2ccccc2)c1C(=O)N1CCN(C/C=C/c2ccccc2)CC1 | -19% | / | -35% | -1% | ? | 2.1µM*
Cc1nc2sc3c(c2c(=O)o1)CC(C)(C)OC3 | -8% | -3% | -5% | 0% | / | 15µM*
COc1ccc(OC)c(S(=O)(=O)N2CCCC(C(=O)N3CCOCC3)C2)c1 (stereo not given) | 3% | 0% | 0% | -17% | -7% | 18%
COc1ccc(NC(=O)C(c2ccc(OC)cc2)N(Cc2ccco2)C(=O)CC2NC(=O)NC2=O)cc1 (stereo not given) | 2% | ? | / | -9% | 7% | ?
C[N+](C)(C)CC(=O)N/N=C/c1c2ccccc2cc2ccccc12 | / | 9.3µM* | -16% | ? | / | 6.6µM*
OCCN1CCN(c2cc(-c3ccccc3)c3ccccc3n2)CC1 | -24% | ? | -6% | ? | -15% | 13µM*
O=c1c2[nH]c3ccccc3c2ncn1CCC1=CCCCC1 | 6% | 36% | 1% | 11% | 2% | 16%
COC(=O)C(CCSC)NC(=O)Cn1ncc2c(=O)oc3ccccc3c21 (stereo not given) | 6% | / | -1% | 3% | -12% | 12µM*
O=C(Nc1ccc(Cl)cc1)C1CCCCN1S(=O)(=O)c1ccccc1 (stereo not given) | 10µM* | / | / | ? | ? | /
Cc1ccc(/C=N/NC(=O)C2CC(=O)N(c3ccccc3)C2)s1 (stereo not given) | -24% | 12% | -10% | -9% | -19% | 93%
